A number with no mark means an inactive call. The source made the active and inactive calls.
assay: FRG1 expression reporter modulators in myotubes – cell-based, C2C12 myotubes, firefly/Renilla luciferase, luminescence, FRG1 inhibition for FSHD, primary screen (AID 1084); settings: FRG1 promoter luciferase, higher = more signal, called active from +8 up or from −8 down

Row | Compound | z-score
1 | O=C(O)C1=CC[C@H]2C(=O)N(c3ccccc3)C(=O)[C@@H]12 | -0.127
2 | C=CC[C@H](OC(=O)Nc1ccc(SC)cc1)c1ccc(O)c(F)c1 | 8.09 (active)
3 | COC(=O)C1(CC(C)C)C=C2C(=C(C)C(=O)C2C)CN1 (stereo unspecified) | 2.36
4 | [N-]=[N+]=NCc1ccccc1C[C@]1(C(=O)N2CCCCC2)COC(c2ccc(OCCCO)cc2)=N1 | -4.13
5 | C=C[C@H](C)[C@@H](OC(=O)Nc1ccc(SC)cc1)c1ccc(OCCO)cc1 | 5.34
6 | COC(=O)Cn1c(C(=O)N(C)C)cc2c1C[C@H]1CN(C(=O)c3ccccc3)[C@@](Cc3ccccc3)(C(=O)OC)[C@@H]21 | 1.5
7 | O=C1c2ccccc2[C@](Cc2ccccc2I)(C(=O)NCCN2CCOCC2)[C@H](c2ccc(CO)cc2)N1Cc1ccccc1C(F)(F)F | -1.66
8 | Cc1ccc(S[C@]2(C(=O)NCCN3CCOCC3)CC(=O)N(C(C)C)[C@@H]2c2ccc(CO)cc2I)cc1 | -0.977
9 | C=C(CCCC)C(=O)CC[C@H](OC(=O)c1ccccc1-c1ccccc1C(=O)O)c1cccc(OCCO)c1 | -0.0278
10 | [N-]=[N+]=Nc1ccccc1C[C@@]1(C(=O)NCc2ccccc2)N=C(c2ccc(OCCCO)cc2)O[C@@H]1c1ccccc1 | -2.86
11 | C=CCNC(=O)[C@@H]1[C@H]2C(=O)O[C@H](c3ccccc3)[C@H](c3ccccc3)N2[C@H](c2ccc(OCCO)cc2)[C@@]12C(=O)Nc1ccc(C#CC3=CCCCC3)cc12 | -0.138

From PubChem BioAssay
